These results are taken from PubChem BioAssay (NCI).

The structures appear in SMILES notation. The panel holds about 83,000 compounds, 20% with a hit somewhere; the sample as a whole holds those more often.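 Testing used 96-well plates and a 48-hour single-concentration exposure. Example: -40 means 40% of the starting cells died.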 A number with no mark means an inactive call. Activity calls are given as the source filed them. The calls were made as follows: active = growth percent below 10; inactive = the rest.

Among the test systems are SR leukemia; RPMI-8226 leukemia; OVCAR-8 ovarian; OVCAR-5 ovarian; OVCAR-4 ovarian; SK-OV-3 ovarian; IGROV1 ovarian; OVCAR-3 ovarian; HS 578T breast; NCI/ADR-RES ovarian; T-47D breast; BT-549 breast; MDA-MB-435 melanoma; SW-620 colon; MCF7 breast; HCT-116 colon; HCC-2998 colon; KM12 colon.
Holding throughout (experiment): NCI-60 one-dose screen, 48 h (100 = growth as untreated, 0 = no growth, -100 = all killed)
What all share (conditions): 10 µM unless noted

With `Cc1ccc(NC(=O)c2cc(NCc3cc(O)ccc3O)ccc2O)cc1`, the growth with SR leukemia is 20.3%; with RPMI-8226 leukemia, 20.2%; in the test on OVCAR-8 ovarian, 81.8%; with OVCAR-5 ovarian it was 125%; with OVCAR-4 ovarian it was 89.1%; in the test on SK-OV-3 ovarian, 98.6%. For the same compound, the growth in the test with IGROV1 ovarian was 97.9%; in the test with OVCAR-3 ovarian, 71%; in the test with HS 578T breast, 86.4%; with NCI/ADR-RES ovarian, 95.8%; with T-47D breast it was 75.6%; with BT-549 breast, 63.8%. Also, the growth in the test on MDA-MB-435 melanoma was 106%; in the test with SW-620 colon it was 106%; with MCF7 breast, 75.7%; in the test with HCT-116 colon it was 97%; with HCC-2998 colon it was 106%; in the test on KM12 colon, 91%.

Regarding `N/C(=N\OC(=O)c1ccccc1)C(Cc1ccccc1)C(=O)NOC(=O)c1ccccc1` (configuration not stated), the growth in the test with SR leukemia was 6.24% (active); in the test on RPMI-8226 leukemia it was 16.4%; in the test on OVCAR-8 ovarian, 38%; in the test with OVCAR-5 ovarian it was 101%; in the test on OVCAR-4 ovarian, 66.8%; in the test with SK-OV-3 ovarian it was 103%. Moreover, the growth with IGROV1 ovarian was -63.2% (active); in the test on OVCAR-3 ovarian, 51.3%; in the test on HS 578T breast, -14.5% (active); in the test with NCI/ADR-RES ovarian, 18.3%; in the test with T-47D breast, 76.1%; with BT-549 breast it was 26.4%. The growth in the test with MDA-MB-435 melanoma was 5.12% (active); with SW-620 colon it was 65.3%; in the test on MCF7 breast, 51.3%; with HCT-116 colon it was 2.08% (active); in the test on HCC-2998 colon, 96.4%.

As to `COc1cnc2c(c1)C(=O)c1c-2n(CCCN2CCNCC2)c(=O)c2cc(Cl)ccc12`, the growth with SR leukemia is -48.7% (active); in the test with RPMI-8226 leukemia it was -64.9% (active); in the test on OVCAR-8 ovarian, -58.9% (active); with OVCAR-5 ovarian, -96.1% (active); in the test with OVCAR-4 ovarian it was 53.4%; in the test with SK-OV-3 ovarian, 14.5%. For the same compound, the growth in the test on IGROV1 ovarian was 51.4%; in the test on OVCAR-3 ovarian, -90.5% (active); in the test on HS 578T breast, 66.3%; in the test with NCI/ADR-RES ovarian, 48.1%; in the test with T-47D breast, 58.8%; in the test with BT-549 breast it was 45.7%. Also, the growth was 0.312% (active) with MDA-MB-435 melanoma; -84.5% (active) with SW-620 colon; -74.9% (active) in the test on MCF7 breast; -100% (active) with HCT-116 colon; 54.4% with HCC-2998 colon.

Turning to `O=C(CCl)Nc1cc(O)c2c(c1)C(=O)c1cccc(O)c1C2=O`, the growth in the test with SR leukemia was -35.5% (active); with RPMI-8226 leukemia, -53.8% (active); in the test on OVCAR-8 ovarian it was -49.5% (active); in the test on OVCAR-5 ovarian it was -40% (active); in the test on OVCAR-4 ovarian, -1.37% (active); with SK-OV-3 ovarian, 17.1%. The growth is -55.6% (active) in the test with IGROV1 ovarian; -100% (active) in the test with OVCAR-3 ovarian; 11.4% with HS 578T breast; 19.1% with NCI/ADR-RES ovarian; -76.4% (active) in the test with T-47D breast; -48.4% (active) in the test on BT-549 breast. For the same compound, the growth in the test on MDA-MB-435 melanoma was 13.5%; in the test with SW-620 colon, -73.8% (active); in the test on MCF7 breast, -49.6% (active); in the test with HCT-116 colon, -33.9% (active); in the test on HCC-2998 colon it was -42.3% (active).

For the compound `COc1cc(CN(c2ccc(C)cc2)C2OC(=O)c3ccccc32)cc(OC)c1OC` (configuration not stated), the growth in the test with SR leukemia is -6.82% (active); in the test on RPMI-8226 leukemia it was 85.4%; in the test on OVCAR-8 ovarian it was 50.1%; in the test with OVCAR-5 ovarian, 40.3%; in the test with OVCAR-4 ovarian it was 65.9%; in the test with SK-OV-3 ovarian, -6.21% (active). The growth in the test with IGROV1 ovarian is 46.2%; in the test on OVCAR-3 ovarian it was 6.21% (active); in the test on HS 578T breast, 59.5%; with NCI/ADR-RES ovarian, -16.7% (active); in the test with T-47D breast, 53.8%; in the test with BT-549 breast, 20.8%. Besides, the growth was -17.8% (active) in the test with MDA-MB-435 melanoma; 36.2% in the test with SW-620 colon; 13.9% in the test on MCF7 breast; 6.74% (active) in the test on HCT-116 colon; 4.25% (active) in the test on HCC-2998 colon.

`Cc1ccc(Nc2cccc3ccccc23)cc1`: the growth was 62.1% with SR leukemia; 76.5% with RPMI-8226 leukemia; 96.2% in the test with OVCAR-8 ovarian; 93.2% in the test on OVCAR-5 ovarian; 78.9% with OVCAR-4 ovarian; 101% in the test with SK-OV-3 ovarian. Moreover, the growth with IGROV1 ovarian was 73.2%; with OVCAR-3 ovarian, 89.1%; in the test on HS 578T breast it was 83.4%; in the test on NCI/ADR-RES ovarian, 78.1%; in the test on T-47D breast it was 65.1%; with BT-549 breast it was 103%. Moreover, the growth is 29.7% with MDA-MB-435 melanoma; 77.7% with SW-620 colon; 38.4% in the test with MCF7 breast; 80.7% in the test on HCT-116 colon; 88.1% with HCC-2998 colon.

`Nc1c(C(=O)Nc2cccc(Cl)c2)sc2nc3c(cc12)C(=O)CCC3`: the growth is 39.1% in the test with SR leukemia; 51.8% in the test with RPMI-8226 leukemia; 75.3% in the test with OVCAR-8 ovarian; 58.3% in the test on OVCAR-5 ovarian; 60.4% in the test on OVCAR-4 ovarian; 35.2% in the test on SK-OV-3 ovarian. Besides, the growth with IGROV1 ovarian is 52.4%; in the test with OVCAR-3 ovarian, 10.3%; with HS 578T breast, 4.53% (active); in the test with NCI/ADR-RES ovarian it was 17.7%; in the test with T-47D breast, 52.9%; in the test on BT-549 breast, 66.4%. Also, the growth in the test on MDA-MB-435 melanoma was -39.1% (active); in the test on SW-620 colon, 31.3%; in the test on MCF7 breast it was 16.7%; in the test on HCT-116 colon, 27.4%; in the test on HCC-2998 colon it was 8.27% (active); with KM12 colon it was 21.6%.

Turning to `CNC(=O)OC1C(O[C@H]2C[C@H]3[C@@H]4CC=C5C[C@@H](O)CC[C@]5(C)[C@H]4CC[C@]3(C)[C@H]2[C@H](C)C(=O)CCC(C)C)OCC(O)C1OC1OCC(O)C(O)C1OC(=O)c1ccc(OC)cc1` (some centres not stated), the growth was 1.47% (active) in the test with SR leukemia; -25.5% (active) in the test with RPMI-8226 leukemia; 35.5% with OVCAR-8 ovarian; 38.8% with OVCAR-5 ovarian; 55.8% in the test with OVCAR-4 ovarian; -20.6% (active) in the test with SK-OV-3 ovarian. The growth in the test with IGROV1 ovarian was 28.3%; in the test with OVCAR-3 ovarian, 62.7%; in the test on HS 578T breast, -5.93% (active); in the test with NCI/ADR-RES ovarian it was 82.8%; in the test on T-47D breast it was 10.2%; with BT-549 breast it was 18.3%. Further, the growth in the test on MDA-MB-435 melanoma was -25.7% (active); in the test on SW-620 colon, -37.2% (active); in the test with MCF7 breast, 3.66% (active); in the test on HCT-116 colon it was 8.61% (active); in the test on HCC-2998 colon, 67.3%; in the test with KM12 colon it was 36.5%.

On to `ClC1=NC(Cl)C(Cl)=N/C1=N\c1ncn[nH]1` (configuration not stated), for which the growth with SR leukemia was -60.4% (active); in the test on RPMI-8226 leukemia, -8.16% (active); in the test with OVCAR-8 ovarian, -1.21% (active); in the test with OVCAR-5 ovarian, 85%; in the test on OVCAR-4 ovarian, -70.3% (active); with SK-OV-3 ovarian, 66.3%. The growth in the test with IGROV1 ovarian was -50.2% (active); with OVCAR-3 ovarian, -82.2% (active); with HS 578T breast, 123%; in the test on NCI/ADR-RES ovarian, 91.9%; with T-47D breast, -38.3% (active); with BT-549 breast, 91.4%. In addition, the growth is 13.8% with MDA-MB-435 melanoma; -78.7% (active) in the test on SW-620 colon; 5.67% (active) with MCF7 breast; -70.2% (active) in the test with HCT-116 colon; 53.6% in the test on HCC-2998 colon; 26.4% with KM12 colon.
